Reference: the supplement of paper PMC10849652
The full data set covers some 8,800 targets. This sample favours those with a hit. About 0.5% of all pairs of compound and target were hits.

Columns and labels:
Experiment in all cases: log2 fold change, soluble protein after heating vs DMSO (PISA); higher = thermal stabilisation; K562 lysate, 10 uM; active = over 0.2 and 3.5 SD of the protein, either way, in both replicates (recomputed)
[1] = compound: C#Cc1cccc(Nc2ncnc3cc(OCCOC)c(OCCOC)cc23)c1 [erlotinib]
In short: (§1)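 To prepare the extract, K562 pellets were dounce-homogenised in PBS pH 7.4 with 1 mM MgCl2, giving crude material at 1 mg/mL protein. This was treated with 10 μM compound for 30 min, then heated in aliquots for 3 min over 48°C-58°C before pooling and addition of NP-40 to 0.5% at 4°C. Centrifugation at 21,000xg for 90 min left soluble protein in the supernatant, which TMTpro 16plex LC-MS/MS quantified with equalised channel sums. Results are log-two fold changes in thermal stability compared with solvent controls, from duplicates.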

[2] = compound: C/C(=N\NC(=O)C1=CC(=CC=C1)S(=O)(=O)N2CCOCC2)/C3=C(C=CC(=C3)Cl)O
In short: as §1

[3] = compound: C1=CC(=CC=C1C2=NC3=C(N2)C=C(C=C3)C(=O)N)OC4=CC=C(C=C4)Cl
In short: as §1

[4] = compound: C1=CC2=C(C=CC(=C2)/C=C\3/C(=O)NC(=NCC4=CC=CS4)S3)N=C1
In short: as §1

[5] = compound: C1=CC2=NC=CN=C2C=C1/C=C/3\C(=O)NC(=O)S3
In short: as §1

[6] = compound: C1=CC=C(C=C1)C2=NC(=C(N2)C3=CC=NC=C3)C4=CC(=C(C=C4)Cl)O
In short: as §1

[7] = compound: C1=CC=C2C(=C1)C3=NNC4=CC=CC(=C43)C2=O
In short: as §1

[8] = compound: C1CCN(C1)C(=O)NC2=CC=CC(=C2)NC3=NC=C(C(=N3)NCCC4=CN=CN4)Br
In short: as §1

[9] = compound: C1CN(CCC1(CC2=CC=C(C=C2)Cl)N)C3=NC=NC4=C3C=CN4
In short: as §1

[10] = compound: C1COCCN1CCN2C3=CC=CC=C3N=C2NC(=O)C4=CC(=CC=C4)[N+](=O)[O-] [IRAK-1-4 Inhibitor I]
In short: as §1

[11] = compound: C=CC(=O)N1CCC[C@@H](n2nc(-c3ccc(Oc4ccccc4)cc3)c3c(N)ncnc32)C1 [ibrutinib]
In short: as §1

[12] = compound: CC(=O)c1cnc2ccc(-c3cc(Cl)c(O)c(Cl)c3)nc2c1N[C@H]1CC[C@H](CN(C)C)CC1
In short: as §1

[13] = compound: CC(C)(C)Cn1c(N)nc2ccc(-c3[nH]c(C(C)(C)C)nc3-c3ccc(F)cc3)nc21 [ralimetinib]
In short: as §1

[14] = compound: CC(C)(O)CC(=O)NCCn1ccc2ncnc(Nc3ccc(Oc4cccc(C(F)(F)F)c4)c(Cl)c3)c21
In short: as §1

[15] = compound: CC(C)C1=C2N=C(C=C(N2N=C1)NCC3=CC=CC=C3)NCCCCCCN
In short: as §1

[16] = compound: CC1=C(C(CC(=O)N1)C2=CC=C(C=C2)C(F)(F)F)C(=O)NC3=C(C=C4C(=C3)C=NN4)F
In short: as §1

[17] = compound: CC1=C(C2=C(C=C1)C(=O)C3=CC=CC=C3N2CCCN)C
In short: as §1

[18] = compound: CC1=C(C=C(C=C1)NC(=O)C2=CC(=CC=C2)C(C)(C)C#N)NC3=CC4=C(C=C3)N=CN(C4=O)C
In short: as §1

[19] = compound: CC1=C(C=C(C=C1)NC(=O)C2=CC(=CC=C2)N(C)C)NC(=O)C3=CC=C(C=C3)O
In short: as §1

[20] = compound: CC1=CC=C(C=C1)SC2=C3C=C(SC3=CN=C2)C(=O)N
In short: as §1

Measured: log2 fold change

OARD1 (UniProt Q9Y530)
Sequence of UniProt Q9Y530 (Q9Y530 whole entry, looked up): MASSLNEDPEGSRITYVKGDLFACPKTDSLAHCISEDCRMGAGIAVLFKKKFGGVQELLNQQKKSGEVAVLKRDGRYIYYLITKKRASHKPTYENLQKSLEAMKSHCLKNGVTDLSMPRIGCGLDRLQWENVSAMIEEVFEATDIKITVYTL
inactive: [1] 0.002 | [2] -0.1 | [3] 0.008 | [4] 0.028 | [5] -0.019 | [6] -0.015 | [7] -0.031 | [8] -0.036 | [9] 0.041 | [10] -0.01 | [11] -0.013 | [12] 0.003 | [13] 0.003 | [14] 0.002 | [15] -0.01 | [16] -0.027 | [17] -0.046 | [18] 0.032 | [19] 0.035 | [20] 0.011

NGLY1 (UniProt Q96IV0)
Sequence of UniProt Q96IV0 (Q96IV0 whole entry, looked up): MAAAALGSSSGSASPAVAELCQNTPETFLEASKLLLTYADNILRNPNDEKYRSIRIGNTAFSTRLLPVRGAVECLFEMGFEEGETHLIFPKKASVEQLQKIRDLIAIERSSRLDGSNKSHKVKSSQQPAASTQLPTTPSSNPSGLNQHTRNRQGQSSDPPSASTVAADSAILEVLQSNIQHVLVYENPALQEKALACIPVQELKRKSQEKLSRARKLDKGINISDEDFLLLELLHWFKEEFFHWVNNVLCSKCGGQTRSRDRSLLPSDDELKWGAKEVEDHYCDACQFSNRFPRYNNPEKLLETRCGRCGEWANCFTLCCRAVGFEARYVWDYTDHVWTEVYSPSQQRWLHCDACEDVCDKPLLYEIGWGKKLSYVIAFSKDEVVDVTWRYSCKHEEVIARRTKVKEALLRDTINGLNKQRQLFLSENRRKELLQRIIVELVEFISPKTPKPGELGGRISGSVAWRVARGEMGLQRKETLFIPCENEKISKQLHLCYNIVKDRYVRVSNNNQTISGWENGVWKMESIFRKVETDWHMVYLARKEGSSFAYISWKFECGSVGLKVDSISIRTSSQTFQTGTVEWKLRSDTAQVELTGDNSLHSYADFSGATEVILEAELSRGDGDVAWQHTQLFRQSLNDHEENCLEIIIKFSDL
inactive: [1] 0.022 | [2] -0.064 | [3] -0.031 | [4] -0.01 | [5] -0.009 | [6] 0.009 | [7] -0.063 | [8] -0.001 | [9] -0.011 | [10] -0.024 | [11] 0 | [12] -0.01 | [13] 0.011 | [14] -0.008 | [15] 0.03 | [16] -0.001 | [17] -0.01 | [18] -0.006 | [19] 0.017 | [20] 0

NOA1 (UniProt Q8NC60)
Sequence of UniProt Q8NC60 (Q8NC60 whole entry, looked up): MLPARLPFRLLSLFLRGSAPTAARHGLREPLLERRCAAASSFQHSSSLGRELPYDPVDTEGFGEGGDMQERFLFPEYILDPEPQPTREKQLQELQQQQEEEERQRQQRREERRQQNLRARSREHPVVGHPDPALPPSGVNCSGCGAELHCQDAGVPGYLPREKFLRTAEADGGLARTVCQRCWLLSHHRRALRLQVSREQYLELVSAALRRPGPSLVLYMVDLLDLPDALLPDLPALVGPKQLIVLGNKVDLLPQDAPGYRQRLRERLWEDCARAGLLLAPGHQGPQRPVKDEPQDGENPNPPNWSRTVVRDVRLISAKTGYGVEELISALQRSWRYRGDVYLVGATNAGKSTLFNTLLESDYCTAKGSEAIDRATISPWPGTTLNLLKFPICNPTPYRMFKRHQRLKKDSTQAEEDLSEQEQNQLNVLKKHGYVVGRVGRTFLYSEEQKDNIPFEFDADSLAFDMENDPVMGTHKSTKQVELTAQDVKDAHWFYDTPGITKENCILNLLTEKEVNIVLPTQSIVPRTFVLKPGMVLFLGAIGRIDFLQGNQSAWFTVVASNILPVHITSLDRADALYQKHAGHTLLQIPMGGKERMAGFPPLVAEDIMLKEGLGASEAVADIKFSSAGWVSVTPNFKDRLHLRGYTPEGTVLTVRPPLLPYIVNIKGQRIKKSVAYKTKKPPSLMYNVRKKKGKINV
inactive: [1] 0.001 | [2] 0.003 | [3] -0.007 | [4] -0.051 | [5] -0.024 | [6] 0.033 | [7] -0.088 | [8] 0.07 | [9] -0.046 | [10] -0.032 | [11] -0.024 | [12] -0.025 | [13] 0.002 | [14] 0.034 | [15] 0.005 | [16] -0.064 | [17] -0.02 | [18] 0.002 | [19] -0.001 | [20] 0.02

MYD88 isoform 6 (UniProt Q99836)
Sequence of UniProt Q99836 (Q99836 whole entry, looked up): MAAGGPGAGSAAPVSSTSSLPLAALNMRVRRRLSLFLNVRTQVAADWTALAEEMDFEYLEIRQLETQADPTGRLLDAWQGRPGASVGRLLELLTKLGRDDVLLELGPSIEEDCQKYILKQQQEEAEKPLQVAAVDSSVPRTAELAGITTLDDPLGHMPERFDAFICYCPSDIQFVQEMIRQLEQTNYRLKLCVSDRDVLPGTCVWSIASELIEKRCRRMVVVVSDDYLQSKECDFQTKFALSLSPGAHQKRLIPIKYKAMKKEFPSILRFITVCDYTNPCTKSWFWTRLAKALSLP
inactive: [1] -0.066 | [2] 0.007 | [3] -0.011 | [4] -0.019 | [5] -0.019 | [6] -0.015 | [7] -0.025 | [8] 0.032 | [9] -0.067 | [10] 0.004 | [11] 0.044 | [12] 0.003 | [13] 0.022 | [14] 0.005 | [15] 0.024 | [16] 0.002 | [17] -0.028 | [18] -0.009 | [19] -0.024 | [20] -0.029

MYH11 isoform 2 (UniProt P35749)
Sequence of UniProt P35749 (P35749 whole entry, looked up): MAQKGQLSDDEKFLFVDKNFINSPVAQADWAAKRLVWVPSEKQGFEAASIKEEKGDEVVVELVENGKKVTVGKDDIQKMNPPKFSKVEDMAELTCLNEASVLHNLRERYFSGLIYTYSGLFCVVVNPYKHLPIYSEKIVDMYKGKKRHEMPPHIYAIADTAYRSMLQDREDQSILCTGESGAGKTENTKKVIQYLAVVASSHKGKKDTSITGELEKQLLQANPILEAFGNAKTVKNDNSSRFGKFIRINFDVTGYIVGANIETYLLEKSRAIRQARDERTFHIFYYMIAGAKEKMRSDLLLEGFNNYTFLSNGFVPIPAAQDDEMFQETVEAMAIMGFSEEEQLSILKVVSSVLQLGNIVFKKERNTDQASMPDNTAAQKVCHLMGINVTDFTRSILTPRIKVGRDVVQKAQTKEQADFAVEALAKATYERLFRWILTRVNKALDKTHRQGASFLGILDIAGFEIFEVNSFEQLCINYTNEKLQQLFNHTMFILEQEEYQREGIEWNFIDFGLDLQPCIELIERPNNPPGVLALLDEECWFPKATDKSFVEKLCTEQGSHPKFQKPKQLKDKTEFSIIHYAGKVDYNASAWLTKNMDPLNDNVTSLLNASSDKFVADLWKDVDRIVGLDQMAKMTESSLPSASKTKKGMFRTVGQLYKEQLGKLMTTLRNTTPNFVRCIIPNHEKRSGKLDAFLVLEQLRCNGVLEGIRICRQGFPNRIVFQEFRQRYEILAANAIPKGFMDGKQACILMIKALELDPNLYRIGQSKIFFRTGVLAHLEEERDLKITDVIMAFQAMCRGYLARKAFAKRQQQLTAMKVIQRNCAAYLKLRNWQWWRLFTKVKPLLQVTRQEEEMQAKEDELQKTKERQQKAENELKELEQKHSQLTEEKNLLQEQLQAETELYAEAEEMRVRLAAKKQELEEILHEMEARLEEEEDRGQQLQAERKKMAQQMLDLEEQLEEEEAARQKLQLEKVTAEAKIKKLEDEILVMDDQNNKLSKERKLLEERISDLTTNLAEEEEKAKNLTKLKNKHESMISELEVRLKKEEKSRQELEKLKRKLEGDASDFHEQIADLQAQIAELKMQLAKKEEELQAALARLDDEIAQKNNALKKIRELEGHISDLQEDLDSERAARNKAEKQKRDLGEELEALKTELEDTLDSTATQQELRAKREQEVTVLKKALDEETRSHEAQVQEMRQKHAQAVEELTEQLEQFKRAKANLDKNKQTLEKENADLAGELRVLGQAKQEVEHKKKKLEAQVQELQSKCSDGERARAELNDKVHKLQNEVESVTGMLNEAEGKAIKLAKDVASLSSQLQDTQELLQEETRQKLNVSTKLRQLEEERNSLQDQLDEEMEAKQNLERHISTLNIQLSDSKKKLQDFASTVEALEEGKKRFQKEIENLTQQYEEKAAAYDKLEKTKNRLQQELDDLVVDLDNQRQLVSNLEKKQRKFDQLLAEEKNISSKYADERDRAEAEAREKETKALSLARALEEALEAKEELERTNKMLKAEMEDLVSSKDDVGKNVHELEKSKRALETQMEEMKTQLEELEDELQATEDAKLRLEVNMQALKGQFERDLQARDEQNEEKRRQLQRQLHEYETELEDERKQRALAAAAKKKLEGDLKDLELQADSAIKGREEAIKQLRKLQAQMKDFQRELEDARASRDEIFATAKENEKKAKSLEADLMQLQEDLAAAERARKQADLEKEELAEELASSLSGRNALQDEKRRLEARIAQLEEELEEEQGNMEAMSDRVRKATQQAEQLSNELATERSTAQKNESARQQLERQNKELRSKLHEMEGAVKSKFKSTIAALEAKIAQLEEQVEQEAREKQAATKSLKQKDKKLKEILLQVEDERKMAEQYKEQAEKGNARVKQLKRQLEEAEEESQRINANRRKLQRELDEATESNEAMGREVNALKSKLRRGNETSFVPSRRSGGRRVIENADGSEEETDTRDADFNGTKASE
inactive: [1] -0.015 | [2] 0.035 | [3] 0.027 | [4] -0.002 | [5] -0.092 | [6] 0.142 | [7] -0.038 | [8] -0.036 | [9] 0.047 | [10] 0.013 | [11] -0.051 | [12] -0.011 | [13] -0.094 | [14] -0.043 | [15] 0.013 | [16] -0.019 | [17] -0.007 | [18] -0.043 | [19] 0 | [20] -0.004
